This is an account of results in publication PMC9838217, “Structure of SALL4 zinc finger domain reveals link between AT-rich DNA binding and Okihiro syndrome”.

What all share (experiment): HT-SELEX; high values mean tight binding
What all share (conditions): protein: recombinant; vector His6-GST; dsDNA, one strand shown

The target of assay [1] is T1, SALL4 ZFC4 WT (HT-SELEX) (Mus musculus, UniProt Q8BX22 870-940).
T1 sequence: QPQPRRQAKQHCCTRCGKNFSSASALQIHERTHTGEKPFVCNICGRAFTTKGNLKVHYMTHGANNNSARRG
In short, it runs like this:
(§1)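 In triplicate selections of up to 6 cycles, purified recombinant mouse SALL4 zinc finger cluster 4 (residues 870–940, 1 µg) was incubated 10 min at room temperature with library DNA (1.5 µg, then 200 ng) in 100 µl of 10 mM Tris–HCl pH 7.5, 50 mM NaCl, poly(dI-dC) and DTT, and complexes were captured on Ni2+ beads, washed and PCR-amplified. Sequencing was done on MiSeq with scanning for 6-mers. The binding signal is each canonical k-mer's read fraction, reported as fold change against the initial random library.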

Assay [2] has as its target T2, SALL4 ZFC4 R900W (HT-SELEX) (Mus musculus, UniProt Q8BX22 870-940, R900W).
T2 sequence: T1 sequence with R31W
In short, it runs like this:
as §1

For assay [3], the target named is T3, SALL4 ZFC4 G921D (HT-SELEX) (Mus musculus, UniProt Q8BX22 870-940, G921D).
T3 sequence: T1 sequence with G52D
The procedure, abridged: as §1

Changes are numbered by the printed parent chain.

As to CCGAGA, the results for the binding signal in assay [1], in assay [2] and in assay [3] were 0.385 ± 0.0394 fold-change vs cycle 0, 0.459 ± 0.0241 fold-change vs cycle 0 and 0.548 ± 0.059 fold-change vs cycle 0, respectively.

Regarding ACTCTC, the binding signal stood at 0.904 ± 0.0319 fold-change vs cycle 0 in assay [1], 1.05 ± 0.0292 fold-change vs cycle 0 in assay [2] and 1.07 ± 0.0307 fold-change vs cycle 0 in assay [3].

In the case of AGGTGC, the binding signal is 0.324 ± 0.00829 fold-change vs cycle 0 in assay [1], 0.389 ± 0.0132 fold-change vs cycle 0 in assay [2] and 0.519 ± 0.0738 fold-change vs cycle 0 in assay [3].

On to CGTGAG, for which the binding signal in assay [1] stood at 0.437 ± 0.0456 fold-change vs cycle 0; in assay [2], 0.501 ± 0.006 fold-change vs cycle 0; in assay [3], 0.607 ± 0.0306 fold-change vs cycle 0.

Regarding AAGCGA, the binding signal in assay [1] stood at 0.546 ± 0.0399 fold-change vs cycle 0; in assay [2], 0.616 ± 0.0449 fold-change vs cycle 0; in assay [3] it was 0.734 ± 0.0783 fold-change vs cycle 0.

CGAGAA: the binding signal in assay [1] stood at 0.725 ± 0.0428 fold-change vs cycle 0; in assay [2], 0.818 ± 0.0294 fold-change vs cycle 0; in assay [3] it was 0.857 ± 0.0383 fold-change vs cycle 0.

Turning to CACTCG, the binding signal in assay [1] came out at 0.397 ± 0.0122 fold-change vs cycle 0; in assay [2] it was 0.459 ± 0.00566 fold-change vs cycle 0; in assay [3], 0.562 ± 0.0414 fold-change vs cycle 0.

As to GATACA, the values for the binding signal in assay [1], in assay [2] and in assay [3] were 1.33 ± 0.0706 fold-change vs cycle 0, 1.39 ± 0.0615 fold-change vs cycle 0 and 1.37 ± 0.0715 fold-change vs cycle 0, respectively.

As to CATTAA, the results for the binding signal in assay [1], in assay [2] and in assay [3] were 2.01 ± 0.0894 fold-change vs cycle 0, 1.95 ± 0.11 fold-change vs cycle 0 and 1.74 ± 0.165 fold-change vs cycle 0, respectively.

Regarding GGACGA, the binding signal in assay [1] was determined as 0.34 ± 0.0131 fold-change vs cycle 0; in assay [2], 0.412 ± 0.0156 fold-change vs cycle 0; in assay [3] it was 0.498 ± 0.0522 fold-change vs cycle 0.

On to AGAGCT, for which the binding signal was found to be 0.658 ± 0.0205 fold-change vs cycle 0 in assay [1], 0.784 ± 0.026 fold-change vs cycle 0 in assay [2] and 0.8909 ± 0.00859 fold-change vs cycle 0 in assay [3].

For CGTCAG, the binding signal in assay [1] came out at 0.341 ± 0.0358 fold-change vs cycle 0; in assay [2], 0.427 ± 0.0193 fold-change vs cycle 0; in assay [3] it was 0.535 ± 0.0656 fold-change vs cycle 0.

In the case of CCGTGA, the binding signal in assay [1] came out at 0.39 ± 0.0265 fold-change vs cycle 0; in assay [2] it was 0.468 ± 0.0123 fold-change vs cycle 0; in assay [3], 0.578 ± 0.0442 fold-change vs cycle 0.

Turning to GGGTAC, the figures for the binding signal in assay [1], in assay [2] and in assay [3] were 0.482 ± 0.0239 fold-change vs cycle 0, 0.556 ± 0.011 fold-change vs cycle 0 and 0.641 ± 0.0594 fold-change vs cycle 0, respectively.

Regarding GTAGAC, the binding signal was determined as 0.684 ± 0.0405 fold-change vs cycle 0 in assay [1], 0.821 ± 0.033 fold-change vs cycle 0 in assay [2] and 0.891 ± 0.0118 fold-change vs cycle 0 in assay [3].

In the case of AACATG, the binding signal was 1.25 ± 0.0212 fold-change vs cycle 0 in assay [1], 1.38 ± 0.0255 fold-change vs cycle 0 in assay [2] and 1.32 ± 0.0877 fold-change vs cycle 0 in assay [3].

Regarding CTCTGA, the binding signal in assay [1] turned out to be 0.812 ± 0.0446 fold-change vs cycle 0; in assay [2], 0.948 ± 0.0551 fold-change vs cycle 0; in assay [3], 0.993 ± 0.0433 fold-change vs cycle 0.

In the case of AGATAA, the binding signal is 2.16 ± 0.129 fold-change vs cycle 0 in assay [1], 2.17 ± 0.195 fold-change vs cycle 0 in assay [2] and 1.87 ± 0.206 fold-change vs cycle 0 in assay [3].

On to ACCCTC, for which the results for the binding signal in assay [1], in assay [2] and in assay [3] were 0.489 ± 0.00987 fold-change vs cycle 0, 0.562 ± 0.0409 fold-change vs cycle 0 and 0.66 ± 0.0504 fold-change vs cycle 0, respectively.

As to TCATCA, the figures for the binding signal in assay [1], in assay [2] and in assay [3] were 1.46 ± 0.0322 fold-change vs cycle 0, 1.56 ± 0.0457 fold-change vs cycle 0 and 1.49 ± 0.0698 fold-change vs cycle 0, respectively.

Regarding CACGTG, the binding signal in assay [1] was 0.391 ± 0.0518 fold-change vs cycle 0; in assay [2], 0.459 ± 0.0227 fold-change vs cycle 0; in assay [3], 0.562 ± 0.0574 fold-change vs cycle 0.

As for ACGTAT, the binding signal in assay [1] turned out to be 1.2 ± 0.0268 fold-change vs cycle 0; in assay [2], 1.28 ± 0.0492 fold-change vs cycle 0; in assay [3], 1.23 ± 0.0551 fold-change vs cycle 0.

Turning to TGTTAA, the binding signal is 1.94 ± 0.0917 fold-change vs cycle 0 in assay [1], 2 ± 0.113 fold-change vs cycle 0 in assay [2] and 1.77 ± 0.143 fold-change vs cycle 0 in assay [3].

For CAGTCA, the binding signal in assay [1] is 0.794 ± 0.0288 fold-change vs cycle 0; in assay [2] it was 0.925 ± 0.0192 fold-change vs cycle 0; in assay [3] it was 0.946 ± 0.028 fold-change vs cycle 0.

For AGAGGA, the values for the binding signal in assay [1], in assay [2] and in assay [3] were 0.933 ± 0.0495 fold-change vs cycle 0, 1.09 ± 0.0506 fold-change vs cycle 0 and 1.07 ± 0.0639 fold-change vs cycle 0, respectively.

With CCCTTC, the values for the binding signal in assay [1], in assay [2] and in assay [3] were 0.486 ± 0.0255 fold-change vs cycle 0, 0.614 ± 0.0191 fold-change vs cycle 0 and 0.653 ± 0.0312 fold-change vs cycle 0, respectively.

As to TTAGAA, the values for the binding signal in assay [1], in assay [2] and in assay [3] were 1.97 ± 0.0545 fold-change vs cycle 0, 2.01 ± 0.0848 fold-change vs cycle 0 and 1.75 ± 0.166 fold-change vs cycle 0, respectively.

As for ACTGAT, the values for the binding signal in assay [1], in assay [2] and in assay [3] were 1.4 ± 0.115 fold-change vs cycle 0, 1.51 ± 0.108 fold-change vs cycle 0 and 1.43 ± 0.137 fold-change vs cycle 0, respectively.

Turning to CAGCTG, the binding signal in assay [1] was determined as 0.312 ± 0.0432 fold-change vs cycle 0; in assay [2] it was 0.397 ± 0.0183 fold-change vs cycle 0; in assay [3], 0.499 ± 0.0395 fold-change vs cycle 0.

Take AGTTTA: the binding signal in assay [1] came to 1.89 ± 0.117 fold-change vs cycle 0; in assay [2], 1.94 ± 0.143 fold-change vs cycle 0; in assay [3], 1.72 ± 0.194 fold-change vs cycle 0.
